TDP1 cell CPT: DT40-hTDP1 cell growth loss with CPT | chicken DT40 Tdp1-/-;hTDP1 cells + 20 nM CPT, ATP luminescence, 48 h | AID 686979 | 420,000 compounds, 12% hits | Potency, µM (highest dose often 46.2 µM), for the others: top-dose activity change, negative = growth inhibition, usual class: inhibitors; also: potency is read from the fitted curve at half-maximal effect; nearly all actives have a fitted effect of over 55% in size
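Chicken DT40 Tdp1-/- cells stably complemented with human TDP1 were seeded at 400 cells/well in medium containing 20 nM camptothecin, exposed to pin-transferred compounds, and grown at 37 °C for at least 48 hr. Viability was read as ATP luminescence.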
IL1B secr inh: blocks inflammasome-driven IL-1 beta release; THP-1 LPS/ATP IL-1B secretion, AlphaLISA, 16 h; active compounds read low; activity change, % at 57.5 µM; 360,000 compounds, 4.7% hits; in the data active = activity change below about -50%; inconclusive = mostly about -30% to -49%
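THP-1 cells pretreated 1 hr with compounds (up to 57.5 uM final), then stimulated with LPS (250 ng/mL final) plus ATP (1.25 mM final); secreted IL-1B measured by AlphaLISA after 16 hr, decreased signal indicating inhibition.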
ELG1 DNA repair: inhibitors of ELG1-dependent DNA repair in HEK293T cells; HEK293T ELG1-luciferase reporter, luminescence, 16 h; DNA damage induced by 5-fluorouridine; Potency, µM (series often up to 46.1 µM), for the others: top-dose activity change, negative = inhibition, usual class: inhibitors; 330,000 compounds, 2.3% hits; AID 504467; also: potency is read from the fitted curve at half-maximal effect; nearly all actives have a fitted effect of over 55% in size
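Luminescence from the luciferase reporter, measured 30 min after ONE-Glo reagent at room temperature, was the read-out. Beforehand, 2,000 cells per well were exposed for 16 hr at 37 °C to 5-fluorouridine together with compound or vehicle.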
HT1080-NT tox: kills 2HG-producing HT-1080-NT fibrosarcoma cells | HT-1080-NT fibrosarcoma viability, CellTiter-Glo ATP luminescence, 48 h | Potency, µM (top dose mostly 46.1 µM), without a hit: top-dose activity, negative = less viability, usual class: cytotoxic | 360,000 compounds, 1.6% hits | AID 686970;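 also: NT is the 2HG producing partner of a matched IDH1 knockdown line; potency is read from the fitted curve at half-maximal effect; 0% = DMSO-treated cells and -100% = media-only wells without cells; nearly all actives have a fitted effect of over 55% in size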
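Viability of the 2HG-overproducing fibrosarcoma line after 48 hours of compound exposure at 37 degrees C was determined by luminescence with CellTiter-Glo, and concentration-effect curves were then fitted and categorized.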
DT40 TDP1 no CPT: qHTS for Inhibitors of human tyrosyl-DNA phosphodiesterase 1 (TDP1): qHTS in cells in absence of CPT; DT40 Tdp1-/- hTDP1 cells, no CPT, ATP luminescence, 48 h; Potency, µM (doses to about 46.2 µM), inactives show at the highest dose activity change, negative = growth inhibition, actives largely listed as inhibitors; 420,000 compounds, 15% hits; also: potency is read from the fitted curve at half-maximal effect; nearly all actives have a fitted effect of over 55% in size
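Cells were dispensed at 400 per well, compounds added by pin tool, plates incubated ≥48 hr at 37 °C, then CellTiter-Glo added for 30 min at room temperature before luminescence reading. Line: DT40 Tdp1-/- complemented with hTDP1; camptothecin omitted.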
HT1080 IDH1KD tx: HT-1080 IDH1 knockdown cell toxicity (counter line); 360,000 compounds, 2% hits; Potency, µM (highest dose often 46.1 µM), for inactives: at the highest dose activity, negative = toxicity, most hits filed as cytotoxic; AID 686971; HT-1080 IDH1 knockdown viability, ATP luminescence, 48 h;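 also: potency is read from the fitted curve at half-maximal effect; 0% = DMSO wells and -100% = cell-free medium wells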
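Using the IDH1-knockdown HT-1080 line run in the same batch and compound series as the NT line, viability after 48 h at 37 °C was determined by CellTiter-Glo luminescence and expressed as % activity.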
Numbers without * were called inactive; ? = inconclusive; nt = not tested or not shown; [ ] = another dose, or the depositor's remark. Shown are actives, neighbours in structure and some others; about 19% of the full set was active somewhere. Unless noted, calls follow the shape of the dose curve; as a rule, active = well fitted curve in the direction sought with a large enough effect; inconclusive = small, poorly fitted or top-dose-only effect, or another doubt; inactive = no such curve, though single readings can be large; an effect the other way counts as inactive or inconclusive. Unless noted, % is scaled to controls: 0 for no effect and ±100 for the full control effect.

SMILES	TDP1 cell CPT	IL1B secr inh	ELG1 DNA repair	HT1080-NT tox	DT40 TDP1 no CPT	HT1080 IDH1KD tx
O=C(O)c1ccc2c(ccc3nn(-c4ccc(/C=C/c5ccc(-n6nc7ccc8cc(C(=O)O)ccc8c7n6)cc5[S+](=O)([O-])[O-])c([S+](=O)([O-])[O-])c4)nc32)c1	9%	nt	nt	nt	0%	nt
COc1cc(/C=C(\C#N)c2nc3ccc(C)cc3[nH]2)ccc1OC(C)C	?	nt	nt	nt	-12%	nt
O=c1cnc2cnc(N3CCNCC3)nc2n1Cc1cccs1	-4%	nt	nt	nt	-19%	nt
CCn1c(C)nc2cc(S(=O)(=O)C(F)(F)F)ccc21	?	0	-15%	-3%	16µM*	-7%
COC(=O)c1c(NC(=O)c2ccc(C)o2)sc2c1CCCCC2	?	?	?	-10%	?	-7%
Cc1ccc(OCC(=O)N/N=C\c2cn(C)c3ccccc23)c([N+](=O)[O-])c1	?	16	?	-8%	15µM*	-2%
Cc1ccccc1CSc1nc2c(c(=O)[nH]1)CCCC2	nt	nt	8%	nt	nt	nt
Cc1ccc2c(c1)c1c3n2CCCNC3CCC1 (centres undefined)	?	-55*	19%	?	?	?
COC(=O)c1sc(S(=O)(=O)NCc2cccs2)c(C(=O)OC)c1C	-21%	23	15µM*	6%	-26%	-4%
CCc1ccc(NC(=O)c2ccc3c(c2)N(Cc2ccc(C)cc2)CCS3)cc1	15µM*	nt	nt	nt	?	nt
CN1[C@@H](Cc2ccccc2)COc2cc(N3CCSCC3)ccc2S1(=O)=O	?	-12	nt	3%	16µM*	-14%
Cc1ccc(NC(=O)N2CCc3cc(S(=O)(=O)N4CCC(C)CC4)ccc32)cc1	-17%	nt	nt	nt	-20%	nt
COc1ccc(NS(=O)(=O)c2cc(NC(=O)/C=C/c3ccccc3OC)ccc2N2CCCCC2)cc1	8%	-1	1%	-2%	9%	-5%
CCN(Cc1ccccc1)c1ccc(/C=N/NC(=S)NC(C)C)cc1	2.6µM*	-10	-25%	-1%	2.9µM*	-1%
COc1ccc(-c2nc3c(c(SC)n2)Cc2c(CO)cnc(C)c2O3)cc1	-6%	nt	nt	nt	-10%	nt
Cc1ccc2nc(N/N=C/c3ccco3)cc(C)c2c1	8.2µM*	-56*	?	-8%	10µM*	-1%
Cc1ccc(C(=O)N/C(=C\c2ccccc2)C(=O)NCc2ccncc2)cc1	3%	-7	1.8µM*	?	1%	2%
CCOC(=O)c1ccccc1NC(=O)CN(c1ccccc1OCC)S(C)(=O)=O	?	-6	-29%	-1%	?	0%
CCNC(=O)C(=O)Nc1ccc(OC)c(Cl)c1	-14%	0	?	12%	?	20%
Cc1cc(C)n(-c2ccc(C(=O)N3CCN(S(=O)(=O)c4ccc(Br)cc4Cl)CC3)cc2)n1	23µM*	?	nt	-24%	16µM*	-23%
COc1ccc2nc(N3C(=O)CNC3=S)sc2c1	7.3µM*	?	?	-1%	7.3µM*	0%
O=C(OCc1cn([C@@H]2CN(Cc3cccs3)[C@@H](c3ccccc3)C[C@H]2O)nn1)c1ccccc1	13%	5	nt	-1%	-2%	21%
COc1ccc(C(=O)CNc2ccccc2CO)cc1	14%	21	?	-4%	-3%	-11%
O=C1C(Sc2ccccc2)=C[C@@]2(O)CC[C@@H](O)[C@]1(Sc1ccccc1)[C@H]2O	5.2µM*	-80*	nt	?	5.8µM*	?
CCN(Cc1ccccc1)c1ccc(/C=N/N=C(N)N)cc1	10µM*	-100*	?	18µM*	13µM*	?
SMILES	TDP1 cell CPT	IL1B secr inh	ELG1 DNA repair	HT1080-NT tox	DT40 TDP1 no CPT	HT1080 IDH1KD tx
Fc1ccccc1Cn1nnc2c(NCCc3ccccn3)ncnc21	-16%	-11	-23%	3%	-29%	4%
O=C(CNC(=O)c1ccc(F)cc1)NCc1ccc(S(=O)(=O)N2CCOCC2)cc1	-1%	7	5%	1%	-15%	0%
CCN(CC(=O)Nc1ccc(NC(C)=O)cc1)C(=O)c1ccc(N2CCC(C)CC2)c([N+](=O)[O-])c1	-27%	-28	-18%	-1%[9.24 µM]	-12%	1%
CCCNC(=O)c1onc(CSc2ccc(Cl)cc2)c1C(=O)NC(C)C	?	-2	-12%	0%	-13%	-2%
COc1ccc(OC)c(NC(=O)C2CCCN(S(=O)(=O)c3ccc(-n4cnnn4)cc3)C2)c1 (centres undefined)	-1%	-7	26µM*	4%	?	6%
O=C(CSc1nnc(CCCN2C(=O)c3cccc4cccc(c34)C2=O)n1-c1ccccc1)NCCCN1CCOCC1	27%	9	-6%	16%	-3%	14%
Cc1ccc2nc(C)cc(SCC(=O)N/N=C/c3ccco3)c2c1	-19%	-20	-1%	-10%	-6%	?
COc1ccc(C(=O)NCC2Cc3cccc(-c4ccc(S(C)(=O)=O)cc4)c3O2)c(OC)n1 (centres undefined)	10%[9.04 µM]	nt	nt	nt	-9%	nt
Cc1cc(C(=O)N/N=C/c2cc([N+](=O)[O-])ccc2O)c2ccccc2n1	5.2µM*	16	-29%	?	4.6µM*	?
Nc1ncnc2c1ncn2[C@@H]1O[C@H](C(=O)Nc2ccc(Oc3ccccc3)nc2)[C@@H](O)[C@H]1O	-3%	0	nt	2%	-25%	13%
COc1cccc(CNC(=O)c2ccc(C(=O)NCc3cccc(OC)c3)cc2)c1	8%	10	9%	-26%	16%	?
Cc1ccc(C)c(-n2c(N)c(C(N)=O)sc2=S)c1	-4%	2	-4%	15%	2%	3%
O=C(CCc1nc2ccccc2[nH]1)N1CCN(C(=O)c2ccco2)CC1	-14%	7	-4%	1%	0%	5%
Cc1ccc(OCC(=O)N(C)CC(=O)Nc2ccc(F)c(F)c2F)cc1	-25%	-65*	9%	-3%	-3%	-5%
COc1ccc(/C=C\C(=O)NCC(=O)N/N=C/c2cccc(OC)c2O)cc1	5.8µM*	68	-7%	-17%	2.6µM*	0%
COC(=O)[C@@]12C[C@@H](CC(=O)NCCC(C)C)C(=O)N(Cc3ccc4c(c3)OCO4)C1=CCC(C)(C)C2	?	-55*	nt	?	18µM*	?

Source: PubChem BioAssay (National Center for Advancing Translational Sciences (NCATS))
